# Assay outcomes deposited in PubChem BioAssay by National Center for Advancing Translational Sciences (NCATS).
# IP6K1 inhibitor: IP6K1 kinase inhibition | Q92551 | IP6K1 kinase, ADP-Glo luminescence, 2 h; hits give low values | activity change, % (series mostly up to about 58 µM) | hit rate 0.81% among 140,000; in the data active = activity change below about -25%
# Target sequence (Q92551 whole entry, looked up): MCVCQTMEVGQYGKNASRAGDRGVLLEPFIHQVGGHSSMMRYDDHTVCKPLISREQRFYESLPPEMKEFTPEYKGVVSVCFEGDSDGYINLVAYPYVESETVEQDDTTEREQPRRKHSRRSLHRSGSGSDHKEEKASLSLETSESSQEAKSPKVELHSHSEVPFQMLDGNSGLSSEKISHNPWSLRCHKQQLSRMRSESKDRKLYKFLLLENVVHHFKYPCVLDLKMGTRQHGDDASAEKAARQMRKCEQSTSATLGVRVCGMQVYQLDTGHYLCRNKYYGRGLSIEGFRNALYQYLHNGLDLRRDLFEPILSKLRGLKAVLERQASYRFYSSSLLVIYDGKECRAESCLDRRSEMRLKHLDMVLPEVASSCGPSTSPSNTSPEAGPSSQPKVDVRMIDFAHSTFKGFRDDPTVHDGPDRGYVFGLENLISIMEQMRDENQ
#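 ADP-Glo luminescence measures ADP made by human IP6K1 during a 2 h RT reaction with ATP/IP6 (mix at 1.3 mM/130 uM); top library doses 57.5 and 19.1 uM final.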
# SNCA expr inhib: reduces expression of the alpha-synuclein gene; AID 1671194; Potency, µM (highest dose often 57.2 µM), actives largely listed as inhibitors; hit rate 0.17% among 140,000; HEK-293 SNCA-luciferase knock-in, luminescence, 24 h; also: nearly all actives have a fitted effect of over 45% in size
# KDM5B inh: inhibitors of human KDM5B histone demethylase; hit rate 2.6% among 220,000; Q9UGL1; KDM5B demethylase, FDH-coupled NADH fluorescence (FDH is formaldehyde dehydrogenase); AID 1347165; Potency, µM (series often up to 57.7 µM), usual class: inhibitors; also: nearly all actives have a fitted effect of over 70% in size
#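 Coupled FDH/NAD⁺ fluorescence readout. KDM5BΔAP 200 nM final; compound titration, 10 min RT preincubation; substrate mix 12.5 µM H3K4me3, 25 µM 2-OG, 50 µM Fe(II), 100 µM ascorbate, 0.25 mM NAD⁺, 0.25 U/mL FDH; ΔRFU over 30 min.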
# SNCA viab count: reduces viability of HEK-293 SNCA reporter cells | Potency, µM (series often up to 57.1 µM), usual class: cytotoxic | AID 1671193 | HEK-293-SNCA-luc viability, GF-AFC fluorescence, 24 h | hit rate 0.12% among 150,000; also: nearly all actives have a fitted effect of over 30% in size
#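 Cytotoxicity counterscreen: after 24 h compound treatment of genome-edited SNCA-luciferase HEK-293 cells, live-cell protease substrate GF-AFC read by fluorescence after 30 min; activity scaled between DMSO (0%) and medium-only (-100%), curves Hill-fitted.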
# Hits are given with their value; - = inactive; ? = inconclusive; . = no result given; ! = not confirmed by another sample; [ ] = another dose, or the depositor's remark. The list is not random: actives were taken first. Their share in the collection is about 3%. Unless noted, calls follow the shape of the dose curve; as a rule, active = well fitted curve in the direction sought with a large enough effect; inconclusive = small, poorly fitted or top-dose-only effect, or another doubt; inactive = no such curve, though single readings can be large; an effect the other way counts as inactive or inconclusive.
SMILES,IP6K1 inhibitor,SNCA expr inhib,KDM5B inh,SNCA viab count
COc1cccc(CN2CCC3(CC2)NCCc2c3[nH]c3ccccc23)c1,-,-,-,-[12.5 µM]
Cc1ccc(C(=O)NC2CCN(c3cc(-c4cccs4)[nH]n3)C2)cc1F (stereo not drawn),-,-,4µM,?
O=C1NC2(CCCN(Cc3ccsc3)C2)COc2ccccc21 (stereo not drawn),-,-,?,-
CNC(=O)[C@@H]1CN(C(=O)c2sccc2C)C[C@H]1c1nc(COC)no1,-,-,-,-
Cc1ccccc1C(=O)NC1CCN(c2cc(-c3cccs3)[nH]n2)C1 (stereo not drawn),-,-,13µM,-
c1cc(-c2ccc3c(c2)OCCCO3)n2nc(C3CCC3)nc2n1,-,-,16µM,-
CCCN1C(C(C)=O)=C(OC(=O)CC)c2ccccc2S1(=O)=O,.,.,-,.
Cc1cccc(S(=O)(=O)Nc2nc3ccccc3nc2Nc2cccc(F)c2)c1,.,.,-,.
C=CCNC(=O)N1CC[C@@H](CC(=O)O)[C@@H](CC2=NCCc3cc(OC)ccc32)C1,-,-,35.5µM,-
COc1ccccc1-c1nc2cnccn2c1NCCC(=O)Nc1ccc(C)cc1C,-,-,?,?
CC(C)Nc1ncnc2c1CN(C1CCCNC1)C(=O)CN2C (stereo not drawn),-,-,63µM,-
Cc1nc(-c2cccc(Cl)c2)n(Cc2cc(=O)n3ccccc3n2)c(=O)c1CCO,-,-,32µM,-
CN1CCN(C)c2cc(-c3ccc(N4CCOCC4)cc3)ncc2C1,-,-,39.8µM,-
c1cncc(-c2ccnc3nc(C4CCC4)nn23)c1,-,?,?,-
COc1ccc(-c2cc3c(cn2)CN(Cc2ccncc2)CCN3)cc1,-,-,35µM,-
O=C(Nc1ccccc1)c1ccc2c(c1)OCCN(c1ccccc1)C2,-,-,28.2µM,-
COc1ccccc1-c1nnc([C@H]2CCN(Cc3ncc[nH]3)C2)o1,-,-,39.8µM,-
O=C(Nc1ccc(Cl)cc1)c1nc2c(o1)CCN(Cc1ccc3cn[nH]c3c1)CC2,-,-,35.5µM,?
CC(C)(C)C(=O)NC1CCN(c2nc3ncccc3o2)CC1,-,?,25µM,-
O=C(c1cc(-c2ccccc2F)cc2c1OCCN2Cc1cccnc1)N1CCCC1,-,-,?,?
Cc1ccc(CN2CCc3nc(C(=O)Nc4ccccc4)oc3CC2)cc1,-,-,35.5µM,-
O=C(Nc1ccc(Oc2ccccc2)cc1)O[C@@H]1CO[C@H]2[C@@H]1OC[C@@H]2NS(=O)(=O)c1ccc2ccccc2c1,-,-,22µM,-
CCN(CC)CCNCc1sccc1C,.,.,-,.
CNC(=O)c1ccc2ccnn2c1,-,-,35µM,-
CCOC(=O)c1sc(CC(=O)Nc2ccc(C)cc2C)nc1C,.,.,-,.
SMILES,IP6K1 inhibitor,SNCA expr inhib,KDM5B inh,SNCA viab count
CCNC(=O)c1cccc(NC(=O)c2cc(C3CC3)nc3ccccc23)c1,.,.,-,.
Cc1nc(-c2cccc(Cl)c2)n(CC(=O)Nc2ccc(F)cc2)c(=O)c1CCO,-,?,-,-
CCCc1ccc2oc(C(=O)NCCc3nncn3CC)c(C)c2c1,-,-,?,-
O=C(Nc1ccc(Cl)c(Cl)c1)c1cc2n(n1)CC(c1ccc(Cl)cc1)OC2 (stereo not drawn),-,-,28.2µM,-
CN(C)C[C@@H]1CN(c2ncccn2)C[C@H]1NS(=O)(=O)c1ccc(Cl)cc1,-,-,28.2µM,-
COc1ccc(-c2ccc3c(n2)CN(Cc2ccccc2)C(=O)CO3)cc1F,-,-,20µM,-
Cc1ccc2c(n1)N(C)[C@H](CO)CCN(Cc1ccc(C#N)cc1)C2,-,-,?,-
O[C@H]1CC[C@@H](Cc2cc(-c3ccccc3)on2)O[C@@H]1CNC1CCCCC1,-,-,-,-
O=C1COc2ccc(-c3ccncc3)nc2CN1Cc1ccc(F)cc1,-,-,25.1µM,-
CN(C)c1ccc(C(=O)C(=O)c2ccccc2)cc1,.,.,-,.
O=C(NCc1ccnc2[nH]ccc12)c1ccc(C(F)(F)F)cc1,-,-,35.5µM!,-
CCc1ccc(C(CN)c2c[nH]c3ccccc23)cc1 (stereo not drawn),.,.,-,.
CCOc1ccc(C2Cn3nnc(-c4nc(-c5cccc(Cl)c5)no4)c3CO2)cc1 (stereo not drawn),-,-,-,-
CN(C)c1ccc(C(=O)N2CCN3C(=O)c4cc(-c5ccc6c(c5)OCO6)ccc4NC(=O)[C@H]3C2)cc1,-,?,35.5µM,-
Cc1cc(C)n2nc(SC(C)C(=O)Nc3ccc(F)cc3Cl)nc2n1 (stereo not drawn),.,.,-,.
CCC(=O)Nc1nonc1-c1ccc(Cl)cc1,.,.,-,.
O=C(Cc1cccc2ccccc12)N(Cc1ccc2cc[nH]c2c1)C1CC1,.,.,-,.
COc1cccc(-c2cc(C(=O)N(C)Cc3ccccc3)c3cnn(C)c3n2)c1,-,.,.,.
CN1CCC(NC(=O)c2ccc3c(c2)n(Cc2ccc(F)cc2)c(=O)c2ccnn23)CC1,-,-,28µM,?
Cc1csc(NC(=O)c2cnc3c(c2)N(C(=O)Cc2ccc(C(C)C)cc2)CCC3)n1,-,?,32µM,?
O=C(NCCC1CCN(C(=O)Nc2cccc(F)c2)CC1)c1ccccc1,-,-,-,-
O=C(O)C[C@@H]1CCN(C(=O)c2ccco2)C[C@@H]1CC1=NCCc2ccccc21,-,-,?,-
COc1ccc(-c2cc3nc4c(c(=O)n3[nH]2)CN(C(=O)CN(C)S(=O)(=O)c2cnc[nH]2)CC4)cc1,-,?,25µM,-
O=C(Nc1ccc2nc(SCc3cccc4ccccc34)sc2c1)c1ccc(Cl)cc1,.,.,-,.
CCOC(=O)C1=C(C)NC(=O)CC1C(=O)Nc1cc(Cl)cc(Cl)c1 (stereo not drawn),.,.,-,.
SMILES,IP6K1 inhibitor,SNCA expr inhib,KDM5B inh,SNCA viab count
COc1ccccc1CC(=O)NCc1nnc2ccc(-c3ccccc3)nn12,-,-,-,-
Cc1cccc2sc(N3CCN(C(=O)c4ccco4)CC3)nc12,-,-,-,-
COCCNc1ncccc1-c1noc([C@@H]2CCCN2C2CCC2)n1,-,-,32µM,-
O=C(c1ccc(Cn2cccn2)o1)N1CCCC2(CCC(=O)N(C3CC3)C2)C1 (stereo not drawn),-,-,-,-
Cc1cc2cc(-c3c(C)noc3C)nc(Nc3ccccc3)c2o1,-,-,39.8µM,-
CCN(CC)c1ccc(CNC(=O)c2ccc3c(c2)n(C)c(=O)c2ccnn23)cc1,-,-,?,-
